Assay results from PubChem BioAssay.
For some of these results: Potency and affinity values are given separately. Active and inactive are the calls of the source.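 The calls were made as follows, unless noted: active = calcium signal ratio cut to more than 3 SD under the fully stimulated control mean yet still positive, in both repeats and the primary screen; inactive = the rest.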

Assays:
[1] = test system: TRPC4 beta (transient receptor potential cation channel C4), mouse; experiment: activators of mouse TRPC4 channel, confirmation, cell-based, Fluo4 calcium, HEK293 TRPC4beta/mu-opioid, duplicates, 10 µM (AID 2426;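 active = fluorescence ratio normalized to control raised more than 50% in primary screen plus both repeat runs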); conditions: Fluo4 calcium fluorescence, at 10 µM; hits give high values
[2] = test system: transient receptor potential cation channel C4 beta (TRPC4), mouse; experiment: activators of mouse TRPC4 channel, confirmation, cell-based, second round, Fluo4, HEK293 TRPC4beta/mu-opioid, 1 µM (AID 2461;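 active = primary screen active and over 50% activation in each of two duplicate runs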); conditions: Fluo4 calcium fluorescence, at 1 µM; hits give high values
[3] = test system: TRPC4 (transient receptor potential cation channel C4 beta), mouse; experiment: positive allosteric modulators of mouse TRPC4, confirmation, cell-based, second round, Fluo-4, HEK293 TRPC4beta/mu-opioid, 1 µM (AID 2554;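 active = primary screen hit whose fluorescence ratio, in both repeats, exceeds the weak agonist control mean by 3 SD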); conditions: DAMGO EC20, Fluo-4 calcium flux, at 1 µM; hits give high values
[4] = test system: TRPC4 beta (transient receptor potential cation channel C4), mouse; experiment: positive allosteric modulators of mouse TRPC4, confirmation, cell-based, Fluo-4, HEK293 TRPC4beta/mu-opioid (AID 2555;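 active = primary screen hit whose calcium fluorescence ratio, in both repeats, exceeds the weak agonist control mean by 3 SD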); conditions: DAMGO EC20, Fluo-4 calcium flux, at 10 µM; hits give high values
[5] = target: Short transient receptor potential channel 4 (Mus musculus) (UniProt Q9QUQ5); experiment: inhibitors of mouse TRPC4 channel, confirmation, cell-based, Fluo4, HEK293 TRPC4beta/mu-opioid (AID 2636;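 active = calcium signal cut by more than 3 SD below the full-agonist control yet still positive, in both repeats and the earlier primary screen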); conditions: DAMGO, Fluo4 calcium flux, at 10 µM; hits give high values
[6] = target: Short transient receptor potential channel 4 (Mus musculus) (UniProt Q9QUQ5); experiment: inhibitors of mouse TRPC4 channel, confirmation, cell-based, second round, Fluo4, HEK293 TRPC4beta/mu-opioid, 1 µM (AID 2637); conditions: Fluo4 calcium flux, DAMGO, at 1 µM; hits give high values
[7] = target: Short transient receptor potential channel 4 (Mus musculus) (UniProt Q9QUQ5); experiment: mouse TRPC4 channel activators, dose response, cell-based, HEK293 TRPC4/mu-opioid, Fluo-4 calcium (AID 434937;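 active = primary screen activator hit with a dose response curve and TRPC4 channel activation at any tested dose; inactive = no activation, no dose response, or not a primary hit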)
[8] = target: Short transient receptor potential channel 4 (Mus musculus) (UniProt Q9QUQ5); experiment: TRPC4 positive allosteric modulators, dose response, cell-based, HEK293 TRPC4/mu-opioid, Fluo-4 calcium, EC20 DAMGO (AID 434941;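 active = earlier screen potentiator hit that boosts the TRPC4 ion channel at some dose, with a dose response; inactive = no potentiation, no dose response, or not a prior hit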;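 also: calcium entry triggered by an EC20 dose of DAMGO at the co-expressed mu-opioid receptor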)
[9] = target: Short transient receptor potential channel 4 (Mus musculus) (UniProt Q9QUQ5); experiment: mouse TRPC4 channel inhibitors, dose response, cell-based, HEK293 TRPC4/mu-opioid, Fluo-4 calcium (AID 434942;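 active = primary screen inhibitor hit that blocks the TRPC4 channel at some tested dose, yielding a dose curve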)
[10] = target: Short transient receptor potential channel 6 (Mus musculus) (UniProt Q61143); experiment: inhibition of mouse TRPC6 channel, confirmation, selectivity assay for TRPC4 inhibitor project, cell-based, HEK293, membrane potential dye, duplicate (AID 434948;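 active = active in primary screen and both duplicates, each dropping signal beyond three positive-control SD with fluorescence still positive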); conditions: HEK293 TRPC6, membrane potential dye fluorescence, at 10 µM, stimulated with maximal-effect acetylcholine; hits give high values
[11] = target: Short transient receptor potential channel 6 (Mus musculus) (UniProt Q61143); experiment: activation of mouse TRPC6 channel, confirmation, selectivity assay for TRPC4 activator project, cell-based, HEK293, membrane potential dye, duplicate (AID 434950;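 active = membrane potential signal rise above negative control mean plus 3 SD in both duplicates, also active in the earlier TRPC4 screen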); conditions: HEK293 TRPC6, membrane potential fluorescence, at 10 µM; hits give high values
[12] = target: Short transient receptor potential channel 6 (Mus musculus) (UniProt Q61143); experiment: TRPC6 potentiation by TRPC4 potentiator hits, confirmation, selectivity assay for TRPC4 potentiator project, HEK293 cells, membrane potential dye, duplicate (AID 434952;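 active = compound raising the membrane signal above positive-control mean plus 3 SD in both repeats, and a primary screen hit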); conditions: HEK293 TRPC6, membrane potential dye fluorescence, at 10 µM, maximal acetylcholine added after compound; hits give high values
[13] = target: Short transient receptor potential channel 4 (Mus musculus) (UniProt Q9QUQ5); experiment: calcium flux activators in TRPC4/5HT1a cells, counter-screen for TRPC4 activator project, cell-based, second counter screen, HEK293 TRPC4/5HT1a, Fluo-4 (AID 434977;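 active = calcium signal rise above buffer-control mean plus 5 SD in both duplicates, and also a hit in the primary screen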); conditions: Fluo-4 calcium flux, at 10 µM; hits give high values
[14] = calcium flux inhibitors in TRPC4/5HT1a cells, confirmation, counter-screen for TRPC4 inhibitor project, cell-based, second counter screen, HEK293 TRPC4/5HT1a, Fluo-4 (AID 434978;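 active = primary screen active whose calcium signal fell more than 3 SD beyond the full-serotonin control mean in both duplicate plates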;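 as to outcome: serotonin given first at submaximal then at maximal dose after compound preincubation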); conditions: Fluo-4 calcium flux, at 10 µM, serotonin added to trigger calcium flux; hits give high values
[15] = test system: TRPC4 (mouse), co-expressed with 5HT1a in HEK293; experiment: calcium flux potentiators in TRPC4/5HT1a cells, confirmation, counter-screen for TRPC4 potentiator project, cell-based, second counter screen, HEK293 TRPC4/5HT1a, Fluo-4 (AID 434979;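 active = signal rise over 3 SD above mean of control wells given weak agonist, in both repeats and first screen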); conditions: Fluo-4 calcium flux, at 10 µM, serotonin added at its EC20 dose; hits give high values
[16] = calcium flux activation in mu-opioid HEK293 cells, confirmation, counter-screen for TRPC4 activator project, cell-based, HEK293 mu-opioid receptor line (AID 449723;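 active = hit in primary screen, with calcium signal over 5 SD above buffer well mean in both duplicates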;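 also: counter screen cells carry the mu-opioid receptor alone and lack TRPC4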); conditions: Fluo-4 calcium fluorescence, at 10 µM; hits give high values
[17] = calcium flux enhancement in mu-opioid HEK293 cells, confirmation, counter-screen for TRPC4 allosteric potentiator project, cell-based, HEK293 mu-opioid receptor line (AID 449724;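 active = calcium signal rise more than 3 SD above the low-dose agonist control mean, in both duplicate plates and the primary screen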); conditions: Fluo-4 calcium flux, at 10 µM, compound added before EC20 DAMGO stimulus; hits give high values

Short transient receptor potential channel 4 (Mus musculus), sequence (Q9QUQ5 whole entry, looked up): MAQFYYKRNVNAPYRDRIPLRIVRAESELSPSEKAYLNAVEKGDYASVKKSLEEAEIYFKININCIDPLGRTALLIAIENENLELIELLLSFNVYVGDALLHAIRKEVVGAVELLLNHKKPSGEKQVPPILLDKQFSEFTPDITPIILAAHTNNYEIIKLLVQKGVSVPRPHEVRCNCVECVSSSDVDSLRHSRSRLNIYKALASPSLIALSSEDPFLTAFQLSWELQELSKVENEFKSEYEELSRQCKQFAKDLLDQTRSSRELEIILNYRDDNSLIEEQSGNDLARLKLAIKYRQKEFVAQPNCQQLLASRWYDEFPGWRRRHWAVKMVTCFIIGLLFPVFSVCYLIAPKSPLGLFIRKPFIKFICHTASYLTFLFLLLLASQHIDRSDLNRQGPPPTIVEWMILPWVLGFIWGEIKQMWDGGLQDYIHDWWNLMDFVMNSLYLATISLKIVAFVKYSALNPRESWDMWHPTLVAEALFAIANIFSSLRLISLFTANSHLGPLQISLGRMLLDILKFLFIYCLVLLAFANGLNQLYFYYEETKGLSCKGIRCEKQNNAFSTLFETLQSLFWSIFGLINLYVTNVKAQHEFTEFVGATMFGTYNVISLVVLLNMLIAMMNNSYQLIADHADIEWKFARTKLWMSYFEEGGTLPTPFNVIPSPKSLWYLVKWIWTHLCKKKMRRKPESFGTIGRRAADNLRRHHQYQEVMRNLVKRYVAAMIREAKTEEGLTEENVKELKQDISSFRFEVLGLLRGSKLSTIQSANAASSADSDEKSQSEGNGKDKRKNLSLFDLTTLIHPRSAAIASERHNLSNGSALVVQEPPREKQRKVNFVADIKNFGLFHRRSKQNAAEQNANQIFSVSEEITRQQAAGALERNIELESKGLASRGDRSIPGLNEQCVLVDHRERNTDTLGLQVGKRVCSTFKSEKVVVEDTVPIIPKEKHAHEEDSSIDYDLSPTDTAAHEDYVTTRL
Short transient receptor potential channel 6 (Mus musculus), sequence (Q61143 whole entry, looked up): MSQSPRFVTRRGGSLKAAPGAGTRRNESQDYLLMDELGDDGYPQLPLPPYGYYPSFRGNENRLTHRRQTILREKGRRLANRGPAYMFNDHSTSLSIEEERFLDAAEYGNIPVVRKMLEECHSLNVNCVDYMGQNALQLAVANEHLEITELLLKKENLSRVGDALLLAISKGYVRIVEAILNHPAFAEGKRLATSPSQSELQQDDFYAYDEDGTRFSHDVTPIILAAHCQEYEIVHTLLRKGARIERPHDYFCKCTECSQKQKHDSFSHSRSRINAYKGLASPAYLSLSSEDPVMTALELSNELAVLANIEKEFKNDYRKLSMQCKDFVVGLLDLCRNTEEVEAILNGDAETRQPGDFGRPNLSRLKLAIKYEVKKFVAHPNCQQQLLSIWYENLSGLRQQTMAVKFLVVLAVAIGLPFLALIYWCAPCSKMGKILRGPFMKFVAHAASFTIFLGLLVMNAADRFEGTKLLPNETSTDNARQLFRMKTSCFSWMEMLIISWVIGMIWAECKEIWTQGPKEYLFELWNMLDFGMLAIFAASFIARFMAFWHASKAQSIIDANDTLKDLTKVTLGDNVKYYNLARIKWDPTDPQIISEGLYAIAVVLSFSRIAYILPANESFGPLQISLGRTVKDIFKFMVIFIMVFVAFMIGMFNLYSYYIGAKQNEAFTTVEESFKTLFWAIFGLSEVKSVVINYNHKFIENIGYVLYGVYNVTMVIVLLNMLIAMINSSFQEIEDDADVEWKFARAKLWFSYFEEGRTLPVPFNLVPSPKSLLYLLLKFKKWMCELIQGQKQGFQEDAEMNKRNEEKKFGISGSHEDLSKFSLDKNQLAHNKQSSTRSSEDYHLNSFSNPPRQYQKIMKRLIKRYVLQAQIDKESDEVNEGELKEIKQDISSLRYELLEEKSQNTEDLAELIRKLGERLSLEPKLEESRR

Cc1sc2nc(SCC(N)=O)n(C)c(=O)c2c1C
active: potentiation [4] 16% | potentiation [15] 26.5%
inactive: outcome [1] | outcome [2] | outcome [3] | outcome [5] | outcome [6] | outcome [7] | outcome [8] | outcome [9] | outcome [10] | outcome [11] | outcome [12] | outcome [13] | outcome [14] | outcome [16] | outcome [17]

CCOc1ccc(CCNC(=O)c2ccc3c(=O)[nH]c4c(C(=O)NC(C)C)sc(=S)n4c3c2)cc1
active: potentiation [3] 9% | potentiation [4] 11% | potentiation [15] 7.91%
inactive: outcome [1] | outcome [2] | outcome [5] | outcome [6] | outcome [7] | outcome [8] | outcome [9] | outcome [10] | outcome [11] | outcome [12] | outcome [13] | outcome [14] | outcome [16] | outcome [17]

N#Cc1ccc(OCC(O)CN2CCN(c3ncc(C(F)(F)F)cc3Cl)CC2)cc1 (stereo not drawn)
active: potentiation [3] 8% | potentiation [15] 12.6%
inactive: outcome [1] | outcome [2] | outcome [4] | outcome [5] | outcome [6] | outcome [7] | outcome [8] | outcome [9] | outcome [10] | outcome [11] | outcome [12] | outcome [13] | outcome [14] | outcome [16] | outcome [17]

Cc1cc(C)cc(N(CC(=O)Nc2ccc(C)cc2Cl)S(=O)(=O)c2c(C)[nH]c(=O)[nH]c2=O)c1
inactive: outcome [1] | outcome [2] | outcome [3] | outcome [5] | outcome [6] | outcome [7] | outcome [8] | outcome [9] | outcome [10] | outcome [11] | outcome [12] | outcome [13] | outcome [14] | outcome [16] | outcome [17]
active: potentiation [4] 23% | potentiation [15] 78.6%

CN(C)CCCCOc1cccc(Br)c1
inactive: outcome [1] | outcome [2] | outcome [3] | outcome [4] | outcome [5] | outcome [6] | outcome [7] | outcome [8] | outcome [9] | outcome [10] | outcome [11] | outcome [12] | outcome [13] | outcome [14] | outcome [16] | outcome [17]
active: potentiation [15] 20%

CCOc1cccc(CN2CCCC(C(=O)c3cccc(C(F)(F)F)c3)C2)c1O (stereo not drawn)
active: inhibition [5] 77% | inhibition [14] 42.2%
inactive: outcome [1] | outcome [2] | outcome [3] | outcome [4] | outcome [6] | outcome [7] | outcome [8] | outcome [9] | outcome [10] | outcome [11] | outcome [12] | outcome [13] | outcome [15] | outcome [16] | outcome [17]

Cc1cccc(N2CCN(C(=O)C3(S(=O)(=O)c4ccc(Cl)cc4)CC3)CC2)c1C
inactive: outcome [1] | outcome [2] | outcome [3] | outcome [5] | outcome [6] | outcome [7] | outcome [8] | outcome [9] | outcome [10] | outcome [11] | outcome [12] | outcome [13] | outcome [14] | outcome [16] | outcome [17]
active: potentiation [4] 13% | potentiation [15] 15.1%

COC(=O)c1ccc(COc2ccc(/C=N/Nc3nc(C)cc(=O)[nH]3)cc2)cc1
inactive: outcome [1] | outcome [2] | outcome [3] | outcome [4] | outcome [5] | outcome [6] | outcome [7] | outcome [8] | outcome [9] | outcome [10] | outcome [11] | outcome [12] | outcome [13] | outcome [14] | outcome [15] | outcome [16] | outcome [17]

O=C(c1ccccc1F)N1CCN(c2ccc([N+](=O)[O-])cc2-n2cccc2)CC1
active: potentiation [4] 20% | potentiation [15] 17.1%
inactive: outcome [1] | outcome [2] | outcome [3] | outcome [5] | outcome [6] | outcome [7] | outcome [8] | outcome [9] | outcome [10] | outcome [11] | outcome [12] | outcome [13] | outcome [14] | outcome [16] | outcome [17]

CCOC(=O)CC(NS(=O)(=O)c1ccc(OC)c(C)c1)c1cccc([N+](=O)[O-])c1 (stereo not drawn)
inactive: outcome [1] | outcome [2] | outcome [3] | outcome [4] | outcome [5] | outcome [6] | outcome [7] | outcome [8] | outcome [9] | outcome [10] | outcome [11] | outcome [12] | outcome [13] | outcome [14] | outcome [15] | outcome [16] | outcome [17]

CCCSc1nc(C)cc(C)c1S(=O)(=O)c1ccccc1C
inactive: outcome [1] | outcome [2] | outcome [3] | outcome [4] | outcome [5] | outcome [6] | outcome [7] | outcome [8] | outcome [9] | outcome [10] | outcome [11] | outcome [12] | outcome [13] | outcome [14] | outcome [15] | outcome [16] | outcome [17]

COc1ccc(N=C2SCC(=O)N2Cc2ccccc2)cc1
inactive: outcome [1] | outcome [2] | outcome [3] | outcome [4] | outcome [5] | outcome [6] | outcome [7] | outcome [8] | outcome [9] | outcome [10] | outcome [11] | outcome [12] | outcome [13] | outcome [14] | outcome [15] | outcome [16] | outcome [17]

COC(=O)[C@H](Cc1ccccc1)NC(=O)c1ccc2ccccc2n1
inactive: outcome [1] | outcome [2] | outcome [3] | outcome [5] | outcome [6] | outcome [7] | outcome [8] | outcome [9] | outcome [10] | outcome [11] | outcome [12] | outcome [13] | outcome [14] | outcome [16] | outcome [17]
active: potentiation [4] 81% | potentiation [15] 59.7%

O=C(NC1CCCC1)c1cc2ccccc2o1
inactive: outcome [1] | outcome [2] | outcome [3] | outcome [5] | outcome [6] | outcome [7] | outcome [8] | outcome [9] | outcome [10] | outcome [11] | outcome [12] | outcome [13] | outcome [14] | outcome [16] | outcome [17]
active: potentiation [4] 14% | potentiation [15] 19.7%
